The structures appear in SMILES notation. Where “and” joins values, the source holds several entries; their conditions need not be identical. Equal entries are not always repeated. Records with an inconclusive call do not appear. Some structures have more than one record in an assay (separate samples or runs), and their calls can disagree. Calls of active or inactive are those of the source. The call rests on the fitted dose curve; in most records, active means well fitted inhibition curve with a large enough effect in the repeat runs; inconclusive means weak or mixed curves; inactive means no such curve, though single readings can be large or run the other way.
On the % scale 0 is the no-effect control and ±100 the full control effect; potency means the concentration at half of the fitted maximal effect.

The experiment deals with Cytochrome P450 2C19 (Homo sapiens) (UniProt P33261). Kind of experiment: Cytochrome P450 Family 2 Subfamily C Member 19 (CYP2C19) small molecule antagonists: luciferase reporter qHTS assay (AID 1671197). Further: nearly all actives have a fitted effect of over 65% in size. Conditions: P450-Glo CYP2C19 enzyme, luciferin luminescence, 1 h; series mostly up to 115 µM; activity change, negative = inhibition: at the top concentration. An outline of the steps: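 Enzyme-substrate mix with proluciferin substrate (P450-Glo CYP2C19 system) preincubated with compounds 10 min at room temperature; NADPH regeneration solution added, 37C for 1 h; detection reagent stops reaction, luminescence read after 20 min. Ketoconazole positive control.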
Cytochrome P450 2C19 (Homo sapiens), sequence (P33261 whole entry, looked up): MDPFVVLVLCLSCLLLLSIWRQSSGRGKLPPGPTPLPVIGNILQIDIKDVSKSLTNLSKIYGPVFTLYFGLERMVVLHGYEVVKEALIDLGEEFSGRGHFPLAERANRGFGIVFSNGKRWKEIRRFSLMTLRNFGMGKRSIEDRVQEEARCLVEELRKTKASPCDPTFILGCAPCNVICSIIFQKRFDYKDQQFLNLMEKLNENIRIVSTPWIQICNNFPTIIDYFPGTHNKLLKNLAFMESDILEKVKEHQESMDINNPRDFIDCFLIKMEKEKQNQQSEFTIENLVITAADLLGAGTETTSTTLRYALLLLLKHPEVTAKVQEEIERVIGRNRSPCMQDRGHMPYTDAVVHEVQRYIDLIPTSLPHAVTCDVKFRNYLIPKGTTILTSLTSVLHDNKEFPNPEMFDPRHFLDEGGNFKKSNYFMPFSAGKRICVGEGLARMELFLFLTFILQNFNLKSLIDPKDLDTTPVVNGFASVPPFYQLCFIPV
In the case of `CCCCCCCCCCCCCO`, the Potency is 71.8 µM (active) and 36.9 µM (active).

With `C=CCOC(=O)C(=C)C`, the Potency entry was “inactive”.

In the case of `NCCOCCO`, the “activity change, negative = inhibition” value was -24.8% (inactive).

As to `CCCCCC=O`, the Potency result is “inactive”.

With `CC(=O)[C@H]1CC[C@H]2[C@@H]3CC=C4C[C@@H](O)CC[C@]4(C)[C@H]3CC[C@]12C`, the Potency result was “inactive”.

With `OCCNCCO`, the Potency result was “inactive”.

For `OC[C@@H](O)[C@@H](O[C@@H]1O[C@H](CO)[C@H](O)[C@H](O)[C@H]1O)[C@H](O)[C@@H](O)CO`, the Potency entry was “inactive”.

Take `CCCCCCCCCCC(CO)CCCCCCCC` (stereo not drawn): the Potency result was “inactive”.

Regarding `CCO[Si](CCCNC(N)=O)(OCC)OCC`, the Potency entry was “inactive and 56.4 µM (active)”.

On to `Nc1ccc2c(O)cc(S(=O)(=O)O)cc2c1`, for which the Potency was 79.8 µM (active) and 50.2 µM (active).

Consider `CCCN1C=CN(C)C1`, for which the Potency result was “inactive”.

As to `O=C(O)CCCCCCCCCCCC(=O)O`, the Potency is 17.6 µM (active) and 39.9 µM (active).

As for `CC(C)[N+](C)(CCOC(=O)C1c2ccccc2Oc2ccccc21)C(C)C`, the Potency result was “inactive”.

Take `CC(C)=CCO`: the Potency result was “inactive”.

Take `CC(C)(C)c1cccc(C(C)(C)C)c1O`: the Potency is 55.1 µM (active) and inactive.

`C[C@]12CC[C@@H]3c4ccc(O)cc4CC[C@H]3[C@@H]1CC[C@@H]2O`: the Potency was 7.95 µM (active) and 5.64 µM (active).

On to `COC(=O)c1ccc(C)cc1`, for which the Potency result was “inactive”.

For the molecule `CCCCCC1C(=O)CCC1CC(=O)OC` (stereo not drawn), the Potency was 993 nM (active) and 3.56 µM (active).

With `C=C[Si](OCCOC)(OCCOC)OCCOC`, the Potency entry was “inactive”.

Turning to `Cc1ccc(/C(=C\CN2CCCC2)c2ccccn2)cc1`, the “activity change, negative = inhibition” value is -4.48% [at 52.9 µM] (inactive).

For `O=C(O)CCCC(=O)O`, the Potency is 22 µM (active) and inactive.

For `Nc1ccc(O)c(N)c1`, the Potency was 35.3 µM (active) and 35.6 µM (active).

Take `CC1(C)C(C=C(Cl)Cl)C1C(=O)OCc1cccc(Oc2ccccc2)c1` (stereo not drawn): the Potency is 7.91 µM (active) and 3.17 µM (active).

Take `C[C@]12CC[C@@H]3c4ccc(O)cc4CC[C@H]3[C@@H]1CC[C@H]2O`: the Potency was 4.06 µM (active) and 17.8 µM (active).

Consider `O=C1OC2(c3ccccc31)c1cc(I)c(O)c(I)c1Oc1c2cc(I)c(O)c1I`, for which the Potency is 56.5 µM (active) and 18 µM (active) and 5.43 µM (active).

On to `CCC(Cc1c(I)cc(I)c(N)c1I)C(=O)O` (stereo not drawn), for which the “activity change, negative = inhibition” value was -0.719% [at 52.9 µM] (inactive).

With `c1ccc2ncccc2c1`, the Potency result is “inactive”.

Take `Cc1ccc2c(c1)C(=O)OC2=O`: the “activity change, negative = inhibition” value was -5.24% (inactive).

The values are drawn from PubChem BioAssay (Tox21).
